Assay results taken from the supplement of paper PMC3334620.
In all, about 33,000 sequences were measured (“E-score (-0.5 to 0.5)”: median about -0.04, highest 2% from about 0.36 on). The sample as a whole holds a higher share of the highest values than the screen did.

target: T1, Hmlalpha2 (UniProt P0CY09); test: PBM E-score (8-mer binding enrichment) (E-score (-0.5 to 0.5)); higher = stronger / more preferred TF binding; conditions: protein concentration: 200 nM; construct: GST-full length
T1 sequence: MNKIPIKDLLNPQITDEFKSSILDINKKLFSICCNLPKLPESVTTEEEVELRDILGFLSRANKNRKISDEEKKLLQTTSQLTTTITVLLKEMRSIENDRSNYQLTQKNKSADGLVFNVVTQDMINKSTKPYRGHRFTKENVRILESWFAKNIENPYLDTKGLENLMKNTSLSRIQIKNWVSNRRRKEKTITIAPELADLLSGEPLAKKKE
Method: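 Universal 'all 10-mer' protein binding microarrays (Agilent AMADID 015681) probed with GST-tagged S. cerevisiae TFs (full-length or DBD) made by in vitro transcription/translation (PURExpress), about 100-200 nM. Bound TF was detected with fluorescent anti-GST. Each ungapped 8-mer (which stands for itself and its reverse complement) is scored by the PBM enrichment score (E-score), a modified Wilcoxon-Mann-Whitney statistic from -0.5 to +0.5, computed with the Universal PBM Analysis Suite. Scale: above 0.35 generally sequence-specific binding.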

Sequence | PBM E-score
ACATATGG | 0.104
TCTTAAAA | -0.0174
GTTCTACA | 0.29
GGTTCTCA | -0.0328
CTCGTGTC | 0.257
CGATGTGA | 0.105
ACACTACT | 0.105
GCTATGCA | -0.0142
GCATAGCC | -0.0671
AGTTATAA | 0.172
GGGTTGGA | -0.133
ATGAGGCC | -0.277
GAGGTAAA | 0.228
AACTACAC | 0.42
TCCTACCA | -0.318
GTTGTGCA | -0.00044
TAGTCGCA | -0.085
ATTAACCA | 0.0177
AAACACGC | 0.426
AGGCCAAG | -0.247
CTTTCTGA | 0.0509
GACTACAC | 0.362
AATACAAA | 0.363

Sequence | PBM E-score
AGTACAAA | 0.161
ACATAGCC | 0.231
CCAGGACG | 0.0263
ACGTAGAT | 0.267
AGTGTTGA | 0.238
CCACGCTC | -0.335
AGTGTAGA | 0.171
GGGTAATA | 0.193
CGGTGTTA | 0.253
ATATTCTA | 0.169
CATACCAA | 0.141
GCGCCAGA | -0.138
ATACCTCA | -0.072
CACGTAAC | 0.196
ACACGCAT | 0.388
CTGATACC | -0.15
CTGTTTAC | 0.371
ACAGTAGC | -0.0946
GTGTGTTA | 0.435
CTGTAAAG | 0.244
CAAATGTA | 0.35
ACACGTAA | 0.396
AACACTAT | 0.231

Sequence | PBM E-score
AATTACCA | 0.273
CCATGTCA | 0.333
CGGGGCGC | -0.244
GCACGACC | -0.188
CACACGTG | 0.289
CGTTAACG | 0.211
TAATACAA | 0.375
TGCCACCA | -0.261
TACGCGCA | 0.252
GGATGGAA | -0.175
GGATGTTA | 0.299
CGAAGAGC | -0.12
TAATTCGA | 0.121
ACATATGC | 0.123
CTTGTTAA | 0.414
GCTGTTAA | 0.262
CCCAAAGA | -0.0661
AAACACGG | 0.371
AGTGTAAT | 0.357
CCATGACG | -0.105
ATCATGTC | 0.351
ATGTAGTA | 0.391
GTTGTTAA | 0.359

Sequence | PBM E-score
AAGTATCT | 0.0958
TCTTTACA | 0.445
CGGAGCTA | -0.0643
CCCTAGAG | -0.232
GTTGGCGA | -0.0755
TACTCTCA | 0.103
CATGGGGC | 0.0176
ACGTCTGC | -0.182
CTGGGATC | -0.141
CCGATGTA | 0.155
CTTCAACA | 0.341
GTGATGTA | 0.382
CATCTGAG | -0.137
AACACGTG | 0.348
ATTTGCTG | 0.024
ACGTGTAG | 0.429
AGTACAGG | 0.134
ATAATACC | 0.0152
CTGACTCA | -0.179
ACTAAGTC | -0.157
CCCTAACG | -0.0128
ACACGTAG | 0.351
CTAGTTCA | 0.0551

Sequence | PBM E-score
TGGCGTAA | 0.108
AACACACG | 0.319
ACGCGCGT | 0.343
AAGAGTAC | 0.0432
GCTACAAA | 0.0715
AATGTACT | 0.186
ACGTGTAA | 0.482
ACACGCGG | 0.324
CCCACGAA | -0.102
AAGCAGGG | -0.116
AGAATCTC | -0.015
ACATGTCG | 0.343
AATGATAT | 0.0696
CTCGTCAC | -0.0377
CCTGGGCG | -0.173
AGGTAAGC | -0.198
AATATTAC | 0.381
ACAACATA | 0.382
GGCGTAAA | 0.217
AATGTAAC | 0.296
GTAATTAC | 0.452
